Sampled rows, rich in hits. Any-hit rate of the full collection: about 3%.
SARS PLpro yeast-1 – inhibitors of SARS-CoV papain-like protease in yeast; S. cerevisiae expressing SARS-CoV PLpro, growth rescue; Potency, µM (titrated, usually from 32.9 µM), without a hit: top-dose activity, positive = growth rescue, hits mostly activators; actives 0.19% (n = 330,000); AID 485353; calls by dose curve; further: potency means the concentration at half of the fitted maximal effect; 0% is about no effect; nearly all actives have a fitted effect of over 55% in size
Sm TGR block – blocks Schistosoma mansoni thioredoxin glutathione reductase; Q962Y6; purified TGR, DTNB reduction, TNB absorbance 405 nm; Potency, µM (titrated, usually from 114 µM), for the others: top-dose activity change, negative = inhibition, actives largely listed as inhibitors; actives 3% (n = 360,000); active means well fitted inhibition curve with a large enough effect; inconclusive means small, poorly fitted or top-dose-only effect; inactive means no such curve, though single readings can be large or run the other way; further: potency means the concentration at half of the fitted maximal effect; on the % scale 0 is the no-effect control and ±100 the full control effect; nearly all actives have a fitted effect of over 60% in size
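TGR 20 nM + NADPH 100 uM (dispensed conc.), cpd preinc 15 min RT; start with NADPH (500 uM addition) then DTNB (15 mM addition). Kinetic TNB absorbance, 405 nm filter. Four-parameter Hill fit across titration.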
SARS PLpro yeast-2 – Inhibits SARS-CoV PLP in yeast, hit validation | calls only | yeast expressing SARS-CoV PLpro, growth phenotype rescue | actives 19% (n = 1,000) | shares compounds with SARS PLpro yeast-1; call rule not given here
* marks the source's active call; other numbers are inactive results; i = inactive; ? = inconclusive; / = not tested or not shown; + = active, no number; ! = not active in a repeat.

SMILES | SARS PLpro yeast-1 | Sm TGR block | SARS PLpro yeast-2
CCOc1ccc(-n2c(SC(C)C(=O)OC)nc3c([nH]c4ccccc43)c2=O)cc1 (centres undefined) | / | 3% | /
C=CCn1c(O)c(C(CC)=Nc2ccc3c(c2)CCC3)c(=O)[nH]c1=O | 4% | -1% | /
CCCC(=O)NC(C)c1nc2ccccc2[nH]1 (centres undefined) | 10% | 4% | /
Cc1ccccc1NC(=O)CSc1nnc2ccc(-c3ccccn3)nn12 | -3% | -4% | /
O=C(CSc1nnc(-c2ccccc2O)n1Cc1ccccc1)NNC(=O)c1ccccc1O | 6.3µM* | -3% | +
CC(=O)Nc1cccc(-c2nnc(SCC(=O)c3cc([N+](=O)[O-])ccc3Br)o2)c1 | / | -8% | /
C/C(=N\NC(N)=S)c1ccc(Cl)s1 | 10µM* | 6% | ?
CC(C(=O)NCc1ccc2c(c1)OCO2)N1c2cccc3cccc(c23)S1(=O)=O (centres undefined) | ? | 7% | +
COc1cc(/C=N/NC(N)=S)ccc1OCc1ccc(C)cc1 | ? | 0% | +
Cc1cccc(-c2ccc3ncnc(NCc4cccnc4)c3c2)c1 | 6.3µM*! | -9% | i
COCCNC(=S)N/N=C(\C)c1ccc(OC)cc1 | 22µM* | ? | +
CCN1C(=O)C(Cc2nc3ccccc3c(=O)n2-c2ccc(OC)cc2)c2cc(C)ccc21 (centres undefined) | / | 2% | /
OCC(CO)(CO)N=Cc1c(O)ccc2ccccc12 | -2% | 12% | /
COc1ccc(NC(=O)C2CCN(S(=O)(=O)c3c(C)noc3/C=C/c3cccs3)CC2)cc1Cl | / | 6% | /
COc1ccc(C(=O)NCC(c2ccco2)S(=O)(=O)c2ccccc2)cc1 (centres undefined) | / | -18% | /
O=C(C1=C[C@H](c2ccc3c(c2)OCO3)C[C@H](OCCCCO)O1)N1CCOCC1 | 3% | ? | /
O=c1cc(CN2CCN(Cc3ccccc3)CC2)c2cc(Cl)ccc2o1 | -2% | -16% | /
CCOC(=O)c1c(S(=O)(=O)NCCc2ccco2)c(C)n(C)c1C | -2% | -16% | /
CN1CCN(c2ccc(NC(=O)c3ccc(Cl)cc3)cn2)CC1 | 1% | 8% | /
CN(C)CCNC(=O)c1ccc(Cn2c(=O)c3cccn3c3cccnc32)cc1 | / | -13% | /
O=C(Nc1ccc(F)cc1)C1CCN(c2nc3ccccc3nc2C(F)(F)F)CC1 | / | 10% | /
CCc1ccc2oc(-c3cc(NC(=O)c4cc([N+](=O)[O-])ccc4N4CCOCC4)ccc3Cl)nc2c1 | / | -1% | /
C#CCSc1nnc(CSc2nc3ccccc3s2)n1-c1ccccc1 | ? | 50µM* | ?
COc1ccc(Cn2c(C(=O)O)c(CNCCc3ccco3)c3ccc(C)cc32)cc1 | / | -5% | /
O=C1CC(c2ccccc2C(F)(F)F)c2c(c3ccccc3[nH]c2=O)O1 (centres undefined) | / | 6% | /
SMILES | SARS PLpro yeast-1 | Sm TGR block | SARS PLpro yeast-2
Cc1ccc(NC(=O)Cn2c(=O)n(Cc3nc(C)no3)c(=O)c3cc4c(cc32)OCO4)cc1 | / | 8% | /
Cc1cc(C(=O)N/N=C/c2cc(Cl)cc([N+](=O)[O-])c2O)c2ccccc2n1 | 2.2µM* | -1% | i
CC(=O)Nc1ccc(S(=O)(=O)N(C)CC(=O)OCC(=O)N2CCCCCC2)cc1 | -1% | 6% | /
O=C(NNC(=O)c1cc(Cl)ccc1O)c1cccc(S(=O)(=O)N2CCOCC2)c1 | ? | 2% | +
COCCOC(=O)c1c(-c2ccccc2)c(-c2ccccc2)nn(C)c1=O | / | 0% | /
CCCCn1c(N)c(N(Cc2ccccc2OC)C(=O)CC2OC(=O)c3ccccc32)c(=O)[nH]c1=O (centres undefined) | -4% | -2% | /
CCNC(=S)NNC(=O)C1CCCCC1 | 4µM* | -17% | i
O=C(NCc1ccccc1F)C1CCCN(S(=O)(=O)c2ccc(-n3cnnn3)cc2)C1 (centres undefined) | 2% | -8% | /
CCOc1nc(NC(=O)NS(=O)(=O)Oc2ccccc2)nc(-c2ccccc2)n1 | / | -6% | /
N#Cc1ccc(C[C@@H](NS(=O)(=O)c2ccc(C(=O)O)cc2)C(=O)O)cc1 | -6% | -4% | /
O=C(CNS(=O)(=O)c1ccc2ccccc2c1)OCc1csc(-c2ccccc2)n1 | 3.2µM* | -2% | i
CCOC(=O)N1CCN(S(=O)(=O)c2ccc(C(=O)NNc3nc4cc(C)cc(C)c4s3)cc2)CC1 | 7.9µM* | -2% | ?
CCN(C(=O)c1cn(CC)c(=O)c2cc(OC)c(OC)cc12)c1ccccc1F | / | -1% | /
C#CC[N+]1(CC#Cc2ccc(C)cc2)CCCCC1 | 20µM* | -25% | i
COc1ccc(-c2cc(CNC(C)=O)on2)cc1 | 2% | -32% | /
CCOC(=O)CN1C(=O)c2cccnc2Oc2ccccc21 | / | 1% | /
COc1ccc(-c2noc(-c3ccc(NCc4ccccc4OC)c([N+](=O)[O-])c3)n2)cc1 | / | 0% | /
CCCC12CN3CC(CCC)(CN(C1)C3c1ccccc1)C2=O (centres undefined) | / | 13% | /
CCOC(=O)C1=C(COC(=O)/C=C/c2ccco2)NC(=O)NC1C (centres undefined) | ? | ? | i
COc1ccc(S(=O)(=O)n2nc(C)c(S(=O)(=O)N3CCCCCC3)c2C)cc1OC | / | -7% | /
Cc1noc(C)c1S(=O)(=O)Nc1ccc(C(=O)Nc2ccc(C(C)C)cc2)cc1 | / | -1% | /
C/C(=N\NC(=S)NC(C)C)c1ccc(Cl)s1 | ? | -7% | /
O=C(CSc1ncc2c(n1)-c1ccccc1N(Cc1ccccc1)S2(=O)=O)Nc1ccccc1 | / | 10% | /
COc1ccc(CC(=O)NCc2nc3cccnc3n2Cc2ccc(F)cc2)cc1OC | / | 5% | /
CCOCCc1nn2c(=O)cc(COC(=O)c3ccc(NC(=O)C4CCCCC4)cc3)nc2s1 | / | 2% | /
SMILES | SARS PLpro yeast-1 | Sm TGR block | SARS PLpro yeast-2
CCCCN1CCc2nc(N3CCN(c4ncccn4)CC3)ncc2C1 | / | -2% | /
C(=N\NC(=Nc1ccccc1)c1ccccn1)/c1ccccn1 | ? | ? | ?
CC(C)COc1cccc(C(=O)N(C)CC(=O)Nc2cccc3ccccc23)c1 | 14µM* | / | i
CC(C)Cn1c(-c2ccco2)nc2c(c(=O)c3ccccc3n2C)c1=O | -10% | -21% | /
O=C(Nc1ccc(F)c(Cl)c1)C1CCN(S(=O)(=O)c2ccc3c(c2)CCCN3C(=O)C2CCC2)CC1 | / | 9% | /
CCCNc1c(N)c(=O)oc2ccccc12 | 16% | -27% | /
N[C@@H](Cc1c[nH]c2ccc(O)cc12)C(=O)O | / | 0% | /
COc1ccccc1N1CCN(S(=O)(=O)c2c(C)nc3sc(C)c(C)n3c2=O)CC1 | / | 4% | /
CCc1cccc(NC(=O)c2cc3c(=O)[nH]c4ccccc4c3n2C)c1 | / | -7% | /
O=C(c1ccc(-n2c(SCc3cccc(F)c3)nc3ccccc3c2=O)cc1)N1CCOCC1 | 3.2µM* | 4% | +
C=CCn1c(SCC(=O)NCC2CCCO2)nc2scc(-c3ccccc3)c2c1=O (centres undefined) | -9% | 1% | /
CCOc1ccc(S(=O)(=O)NCc2ccco2)cc1 | / | -24% | /
CC(C)(C)C1=C(C#N)C(c2cccnc2)C(C#N)=C(N)O1 (centres undefined) | 18µM* | ? | i
CCOc1ccc(CCNC(=O)c2ccc(CSCc3ccccc3C)o2)cc1OCC | / | 5% | /
CC1CCN(S(=O)(=O)c2ccc3c(c2)N(CC(=O)NC(C)C)C(=O)CS3)CC1 | / | -4% | /
CCOC(=O)C(CC)/C(C)=N\NC(=O)c1ccccc1O (centres undefined) | 6.3µM* | 4% | i
CCC(=O)NC(c1ccc(OC)cc1)c1cc(Cl)c2cccnc2c1O (centres undefined) | -1% | 1% | /
N#Cc1nc(COc2ccc(-c3ccccc3)cc2)oc1NCCCN1CCOCC1 | -5% | -9% | /

Assay outcomes from PubChem.
